The text below walks through data of PubChem BioAssay AID493052 (Broad Institute, 2011).

Entries with a potency or affinity are not part of this list. Values without a mark were called inactive.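 Rule for the calls: active = viability falls with dose and fitted half-maximal concentration is at most ten times the top valid dose; inconclusive = flat partial loss of 30 to 70 percent, or poor fit; inactive = flat within 30 percent, too weak, or rising signal.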

The experiment is described as follows: BJeHLT cell viability loss – BJeHLT cells, dry powder, counter-screen for Ras selective lethality project, dose response (AID 493052). As to conditions: BJeHLT fibroblasts viability, Alamar Blue fluorescence, 48 h; series mostly up to 45 µM; activity change, negative = less viable: at the top concentration. (The purpose of a counterscreen is to sort out artefacts and off-target activity.)
`COc1ccc(N(C(=O)CSc2ncccn2)C(C(=O)NCCc2ccccc2)c2cccs2)cc1Cl` (stereo not given): the “activity change, negative = less viable” value is -15.2% [at 38 µM]. The value for `COCC(=O)N(c1ccc(OC)c(Cl)c1)C(C(=O)NCCc1ccccc1)c1cccs1` (stereo not given) was 4.09%; that for `O=C(c1[nH]ncc1[N+](=O)[O-])N1CCN(C(c2ccccc2)c2ccccc2)CC1` was 6.21%; that for `COc1ccc(N(C(=O)CO)C(C(=O)NCCc2ccccc2)c2cccs2)cc1Cl` (stereo not given) was 7.01%. Regarding `CCC(=O)N(c1ccc(OC)c(Cl)c1)C(C(=O)NCCc1ccccc1)c1cccs1` (stereo not given), the “activity change, negative = less viable” value is 2.96%.
